Assay outcomes (PubChem)
Shown are actives, neighbours in structure and some others; about 13% of the full set was active somewhere.
USP8 inh = blocks human USP8 ubiquitin-rhodamine cleavage; 4.2% of 47,000 active; P40818; purified USP8, Ub-rhodamine cleavage fluorescence, 30 min; inhibition, % at 20 µM; AID 1645853
Target sequence (P40818 whole entry, looked up): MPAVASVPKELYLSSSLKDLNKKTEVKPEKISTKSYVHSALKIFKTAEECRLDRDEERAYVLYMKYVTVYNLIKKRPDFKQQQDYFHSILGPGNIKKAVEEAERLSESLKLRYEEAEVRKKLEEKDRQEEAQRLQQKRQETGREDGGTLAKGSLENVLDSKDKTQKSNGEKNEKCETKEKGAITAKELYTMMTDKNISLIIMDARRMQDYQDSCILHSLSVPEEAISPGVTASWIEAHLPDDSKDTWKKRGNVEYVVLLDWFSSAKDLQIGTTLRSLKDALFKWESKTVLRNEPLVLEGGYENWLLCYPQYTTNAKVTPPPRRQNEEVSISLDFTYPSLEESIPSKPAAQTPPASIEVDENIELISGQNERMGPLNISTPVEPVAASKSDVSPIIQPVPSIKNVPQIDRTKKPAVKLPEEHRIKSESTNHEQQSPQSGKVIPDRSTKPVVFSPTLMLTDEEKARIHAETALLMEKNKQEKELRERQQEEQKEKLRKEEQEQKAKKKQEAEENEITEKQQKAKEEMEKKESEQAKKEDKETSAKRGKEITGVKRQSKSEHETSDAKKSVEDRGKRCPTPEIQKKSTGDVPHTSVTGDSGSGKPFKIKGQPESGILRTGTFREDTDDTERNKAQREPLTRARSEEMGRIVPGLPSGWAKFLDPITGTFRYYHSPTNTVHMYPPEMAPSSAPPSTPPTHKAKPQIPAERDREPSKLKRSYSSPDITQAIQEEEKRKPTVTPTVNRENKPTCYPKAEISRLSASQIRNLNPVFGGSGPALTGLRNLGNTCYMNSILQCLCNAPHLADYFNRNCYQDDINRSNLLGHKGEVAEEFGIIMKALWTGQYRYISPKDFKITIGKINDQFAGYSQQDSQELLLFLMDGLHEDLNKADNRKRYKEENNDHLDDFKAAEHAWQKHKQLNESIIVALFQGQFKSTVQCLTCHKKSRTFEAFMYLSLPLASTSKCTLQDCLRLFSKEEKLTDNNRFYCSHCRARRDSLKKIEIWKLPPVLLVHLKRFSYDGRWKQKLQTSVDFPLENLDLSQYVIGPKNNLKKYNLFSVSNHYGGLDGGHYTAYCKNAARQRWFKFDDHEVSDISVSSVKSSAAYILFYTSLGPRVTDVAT
USP28 block = blocks human USP28 ubiquitin-rhodamine cleavage | purified USP28, Ub-rhodamine cleavage fluorescence, 30 min | inhibition, % at 25 µM | 3% of 47,000 active | Q96RU2 | AID 1645857
USP30 inh = inhibitors of human USP30 deubiquitinase | Q70CQ3 | purified USP30, Ub-rhodamine cleavage fluorescence | inhibition, % at 25 µM | 5.3% of 47,000 active | AID 1645860
USP10 block = blocks human USP10 ubiquitin-rhodamine cleavage. Q14694. purified USP10, Ub-rhodamine fluorescence, 60 min. inhibition, % at 20 µM. 1.1% of 47,000 active
USP17 inh = inhibitors of human USP17 deubiquitinase; 6.5% of 47,000 active; inhibition, % at 50 µM; purified USP17, Ub-rhodamine cleavage fluorescence, 3 h
* marks the source's active call; other numbers are inactive results; . = not tested or not shown. Cut-off read from the data, not from the text of the source: active = inhibition above about 30%; inactive = the rest.

SMILES	USP8 inh	USP28 block	USP30 inh	USP10 block	USP17 inh
CS(=O)(=O)c1ccc2nc(N(Cc3ccccc3)C(=O)CCSc3ccccc3)sc2c1	6	0	-13	-6	9
Cc1ccc(C)c(CSc2ncnc3nc[nH]c23)c1	-19	40*	-8	3	-6
O=C1NC2(CCCCCC2)C(=O)N1Cc1nc(-c2ccc(Cl)cc2)no1	21	-12	-34	-9	40*
Cc1ccc(CNC(=O)CCc2c(C)nn(-c3cc(N4CCCCC4)ncn3)c2C)o1	0	-32	-151	-8	-23
Cc1ccc(-c2nc(N3CCCC(O)C3)ncc2-c2cnccn2)s1 (stereo unspecified)	18	-24	-139	-5	73*
O=C(Nc1cccc2cccnc12)c1nnn(-c2ccccc2)n1	-20	0	18	0	44*
Cc1sc(NC(=O)CN2CCOCC2)nc1-c1ccc2c(c1)CCN2C(=O)C(C)C	-35	0	-30	-5	-8
Cc1c(Cl)cccc1NC(=O)C(NS(=O)(=O)c1ccc2c(c1)OCCO2)C(C)C (stereo unspecified)	16	0	-15	-3	-1
O=C(Cn1nnc2ccccc21)Nc1nc(-c2ccc3c(c2)CCN3C(=O)c2ccccc2F)cs1	77*	10	11	50*	54*
Cn1c(=O)n(CC(=O)NCc2cccc(F)c2)c2cccnc21	-6	.	.	-3	-1
Cc1ccccc1CC(=O)Nc1ccc2c(c1)CCC(=O)N2CC(C)C	-25	-12	-6	2	-9
O=C(c1noc2ccc(S(=O)(=O)Nc3cccc(F)c3)cc12)N1CCOCC1	-18	-9	-7	-1	-14
Cc1cccc(C(=O)NCC(=O)N2CCN(c3ccc(Cl)cc3)CC2)c1	12	4	41*	6	33*
COc1cccc2sc(N3CCN(C(=O)CCc4ccccc4)CC3)nc12	13	14	17	1	6
COc1ccc(C(=O)C(=O)Nc2ccccc2)c(O)c1	4	-4	-5	-6	0
O=C(Cc1ccccc1)N1CCN(c2ccnc3cc(Cl)ccc23)CC1	-42	2	20	0	-2
c1ccc2c(c1)CCc1c-2nc2ccccc2c1N1CCOCC1	83*	2	-95	-3	72*
Cc1ccc(-c2nnc3ccc(SCC(=O)N4CCCc5ccccc54)nn23)cc1	-4	18	30*	-1	-4
O=C(CSc1nc2cc(S(=O)(=O)Nc3ccccc3Cl)ccc2o1)Nc1ccc(N2CCOCC2)cc1	9	23	53*	26	.
Cc1nc(Nc2ncccn2)cc(C2CCCN2)n1 (stereo unspecified)	-17	30*	16	-1	4
Cc1ccc(S(=O)(=O)c2cnc3ccccc3c2NCc2ccccc2)cc1	4	-3	6	3	1
COc1ccccc1N1CCN(C(=O)CSc2cc(=O)n(C)c3ccccc23)CC1	-23	14	32*	0	16
CCOC(=O)Cn1c(=O)c(C(=O)NC(=O)OCC)cn(Cc2cccs2)c1=O	0	1	31*	5	22
CC(=O)c1ccc(NC(=O)C2CCN(S(=O)(=O)c3cccnc3)CC2)cc1	14	13	35*	0	14
O=C(Cn1cnnn1)N1CCCC1c1nc2ccccc2s1 (stereo unspecified)	2	-6	-24	-1	-4
COc1ccccc1CNc1nccn(Cc2ccc(F)cc2)c1=O	0	24	12	5	12
CCCC(=O)NC1(c2nc(-c3cccnc3)no2)CCCCC1	-1	18	20	3	14
Cc1nnc(-c2ccc3ccn(CC(=O)N4CCN(c5ccccc5)CC4)c3c2)o1	96*	24	50*	47*	93*
